# PubChem BioAssay (EPA / NIEHS)
# “And” between values parts separate entries of the source, which are not always exact repeats. Equal entries are not always repeated. Results filed as inconclusive are left out. The source made the active and inactive calls. How the source made its calls, unless noted: active means hit-call score of the fitted dose curve at least 0.9, where 1 is the maximum; inconclusive means response in the unintended direction; inactive means score below 0.9.
# How the values were obtained:
# PGR (gene 5241) = PGR (gene 5241) (UniProt P06401); experiment: NVS_NR_hPR: NovaScreen (NVS) Nuclear Receptor Binding Assay for human Progestron Receptor (PR) (AID 2283360);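 further: active means loss of bound radioligand signal versus DMSO baseline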
# In short: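 Cell-free radioligand binding using receptor protein extracted from T47D cells, read by scintillation counting 18 hours after dosing. Loss of signal relative to DMSO baseline indicates displacement; primary screen single concentration 25 uM in duplicate, actives followed in concentration series.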
# [1] = target: Glucocorticoid receptor (Homo sapiens) (UniProt P04150); experiment: NVS_NR_hGR: NovaScreen (NVS) Nuclear Receptor Binding Assay for human Glucocorticoid Receptor (GR) (AID 2283363);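 on AC50: activity is loss of specific radioligand binding signal relative to DMSO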
# In short: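 Filter scintillation readout of tritiated/iodinated radioligand displaced by test chemical; cell-free extracted protein; 16 h. DMSO = negative control/baseline. Duplicate single-point 25 uM screen, then concentration-response on actives.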
# [2] = target: rat Androgen Receptor (AR), Ar (gene 24208) (UniProt P15207); experiment: NVS_NR_rAR: NovaScreen (NVS) Nuclear Receptor Binding Assay for rat Androgen Receptor (AR) (AID 2283366)
# In short: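 Actives from a duplicate single-concentration (25 uM) primary run went on to concentration series. Displacement of radioligand was counted by filtration and scintillation, 18 h post-dose, using prostate extracts from testosterone-pretreated rats, with DMSO as baseline.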
# [3] = target: Peroxisome proliferator-activated receptor gamma (Homo sapiens) (UniProt P37231); experiment: NVS_NR_hPPARg: NovaScreen (NVS) Nuclear Receptor Binding Assay for human Peroxisome Proliferator-activated Receptor gamma (PPARg) (AID 2283370)
# In short: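 Fluorescence polarization readout of ligand binding to extracted human PPARg, measured at 2 h. Duplicate single-point screen at 25 uM, then concentration-series retesting; activity defined as signal loss versus DMSO.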
# [4] = target: mouse Estrogen Receptor alpha (Era), Esr1 (gene 13982) (UniProt P19785); experiment: NVS_NR_mERa: NovaScreen (NVS) Nuclear Receptor Binding Assay for mouse Estrogen Receptor alpha (Era) (AID 2283378);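 further: hit means loss of bound radioligand signal relative to DMSO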
# In short: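 Filter radiodetection of radioligand displacement from extracted receptor protein, measured 18 h post-dose. Single 25 uM concentration in duplicate initially, with concentration-series follow-up. Binding loss fitted relative to DMSO.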
# [5] = target: Estrogen receptor (Homo sapiens) (UniProt P03372); experiment: OT_ERa_GFPERaERE_0480: Odyssey Thera (OT) 8-hour HeLa Transcription Induction Assay for Estrogen Receptor (AID 2283381; active means hit-call score of the fitted dose curve at least 0.9, where 1 is the maximum; inactive means score below 0.9)
# In short: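 Human cervical HeLa cells were treated for 8 hours, after which ERE-driven GFP induction was measured by fluorescence microscopy; increases over DMSO baseline defined activity.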
# [6] = target: Estrogen receptor (Homo sapiens) (UniProt P03372); experiment: OT_ERa_GFPERaERE_0120: Odyssey Thera (OT) 2-hour HeLa Transcription Induction Assay for Estrogen Receptor (AID 2283382)
# In short: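 Cells (human cervical HeLa) receive compound, incubate 2 hours, then are imaged for fluorescent reporter induction. Images are quantified by high content analysis, and activity is fitted as gain of signal against DMSO.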
# [7] = target: Retinoic acid receptor RXR-alpha (Homo sapiens) (UniProt P19793); experiment: OT_NURR1_NURR1RXRa_0480: Odyssey Thera (OT) 8-hour HEK293T Protein Complementation Assay for Nurr1/retinoid X receptor (RXR) (AID 2283385)
# In short: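 Interaction of bait and prey reconstitutes a functional reporter, whose fluorescence was measured in HEK293T cells dosed with compound for 8 hours. Signal gain relative to DMSO defined the single endpoint.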
# [8] = target: Retinoic acid receptor RXR-alpha (Homo sapiens) (UniProt P19793); experiment: OT_NURR1_NURR1RXRa_1440: Odyssey Thera (OT) 24-hour HEK293T Protein Complementation Assay for Nurr1/retinoid X receptor (RXR) (AID 2283386)
# In short: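 Steps: fragment-tagged Nurr1 and RXRα expressed in HEK293T; compounds added; after 24 h, complemented reporter quantified by fluorescence intensity; signal increase over DMSO fitted as the single endpoint.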
# [9] = target: Retinoic acid receptor alpha (Homo sapiens) (UniProt P10276); experiment: NVS_NR_hRARa_Agonist: NovaScreen (NVS) Nuclear Receptor Binding Assay for human Retinoic Acid Alpha Receptor Agonism (RAR) (AID 2283361)
# In short: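 TR-FRET signal, 2 h post-dosing; cell-free extracted protein; DMSO = baseline, positive fitting direction; 25 uM single-point duplicate, then concentration series for actives.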
# [10] = target: Estrogen receptor beta (Homo sapiens) (UniProt Q92731); experiment: OT_ER_ERbERb_1440: Odyssey Thera (OT) 24-hour HEK293T Protein-Complementation Assay for Estrogen Receptor-beta/-beta Homodimer (AID 2283380);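 further: scored as signal increase over DMSO baseline for both agonists and antagonists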
# In short: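 HEK293T cells stably expressing ER beta LBD (aa 310-547) homodimer fragment-complementation reporter, dosed 24 h. Cells formaldehyde-fixed, Draq5-stained; gain in nuclear (agonist) or nuclear plus cytoplasmic (antagonist) fluorescence versus DMSO read by laser scanning cytometry.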
# [11] = target: Nuclear receptor subfamily 1 group I member 2 (Homo sapiens) (UniProt O75469); experiment: NVS_NR_hPXR: NovaScreen (NVS) Nuclear Receptor Binding Assay for human Pregnane X Receptor (PXR) (AID 2283365);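 further: a drop in FRET signal versus DMSO baseline means the compound binds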
# In short: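 Human PXR binding measured by TR-FRET in a cell-free format, 2 h exposure. Single-concentration duplicates at 25 uM preceded concentration-response retests of actives; endpoint fitted positively relative to DMSO, loss of signal indicating binding.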
# [12] = target: Bile acid receptor (Homo sapiens) (UniProt Q96RI1); experiment: OT_FXR_FXRSRC1_0480: Odyssey Thera (OT) 8-hour HEK293T Protein-Complementation Assay for Farnesoid X receptor/SRC-1 Co-activator (AID 2283383)
# In short: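 PCA, HEK293T, 8 h compound exposure; FXR–SRC-1 binding reconstitutes split reporter; fluorescence intensity; positive-direction fit vs DMSO.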
# [13] = tested on: guinea pig Dopamine Transporter (DAT), gene 100714898; experiment: NVS_TR_gDAT: NovaScreen (NVS) Transporter Assay for guinea pig Dopamine Transporter (DAT) (AID 2283369);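 further: active compounds lower bound radioligand signal relative to DMSO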
# In short: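 Radioligand displacement on membranes from guinea pig striatum, 2 h exposure, bound label counted by filtration and scintillation. Tested at 25 uM in duplicate, then actives in concentration series to 50 uM; DMSO as negative control.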
# [14] = target: human Dopamine Transporter (DAT), SLC6A3 (gene 6531) (UniProt Q01959); experiment: NVS_TR_hDAT: NovaScreen (NVS) Transporter Assay for human Dopamine Transporter (DAT) (AID 2283374);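 further: activity means loss of bound radioligand signal relative to DMSO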
# In short: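 hDAT membranes + tritiated/iodinated radioligand, competitive displacement; 1 h; filter scintillation readout. Single conc 25 uM (duplicate), then conc-response for actives. DMSO = negative control.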
# [15] = target: human Norepinephrine Transporter (NET), SLC6A2 (gene 6530) (UniProt P23975); experiment: NVS_TR_hNET: NovaScreen (NVS) Transporter Assay for human Norepinephrine Transporter (NET) (AID 2283377);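 further: cell-free membrane protein extracted from CHO cells expressing human NET; displacement of radioligand from human NET seen as loss of scintillation signal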
# In short: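 CHO cell extracts expressing the transporter; tritiated or iodinated tracer displaced competitively; filtration plus scintillation readout at 1 h. Single-point duplicates at 25 uM, concentration series for follow-up; activity = signal drop relative to DMSO.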
# [16] = target: Bile acid receptor (Homo sapiens) (UniProt Q96RI1); experiment: OT_FXR_FXRSRC1_1440: Odyssey Thera (OT) 24-hour HEK293T Protein-Complementation Assay for Farnesoid X receptor/SRC-1 Co-activator (AID 2283384)
# In short: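 Measures ligand-driven FXR–SRC-1 co-activator recruitment in HEK293T via fragment complementation, fluorescence intensity at 24 h. DMSO served as negative control and baseline for gain-of-signal fitting.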
# [17] = target: human Thyroid Receptor Alpha (TRa), THRA (gene 7067) (UniProt P10827); experiment: NVS_NR_hTRa_Antagonist: NovaScreen (NVS) Nuclear Receptor Binding Assay for human Thyroid Receptor Alpha Antagonism (TRa) (AID 2283362);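 further: activity is loss of signal relative to DMSO baseline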
# In short: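 Actives from a duplicate 25 uM single-point screen were retested in concentration series. The cell-free antagonist-format binding assay was read by AlphaLISA chemiluminescence at 1 h, scored as signal loss relative to DMSO.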
# Chain of human Norepinephrine Transporter (NET), SLC6A2 (gene 6530) (P23975 whole entry, looked up): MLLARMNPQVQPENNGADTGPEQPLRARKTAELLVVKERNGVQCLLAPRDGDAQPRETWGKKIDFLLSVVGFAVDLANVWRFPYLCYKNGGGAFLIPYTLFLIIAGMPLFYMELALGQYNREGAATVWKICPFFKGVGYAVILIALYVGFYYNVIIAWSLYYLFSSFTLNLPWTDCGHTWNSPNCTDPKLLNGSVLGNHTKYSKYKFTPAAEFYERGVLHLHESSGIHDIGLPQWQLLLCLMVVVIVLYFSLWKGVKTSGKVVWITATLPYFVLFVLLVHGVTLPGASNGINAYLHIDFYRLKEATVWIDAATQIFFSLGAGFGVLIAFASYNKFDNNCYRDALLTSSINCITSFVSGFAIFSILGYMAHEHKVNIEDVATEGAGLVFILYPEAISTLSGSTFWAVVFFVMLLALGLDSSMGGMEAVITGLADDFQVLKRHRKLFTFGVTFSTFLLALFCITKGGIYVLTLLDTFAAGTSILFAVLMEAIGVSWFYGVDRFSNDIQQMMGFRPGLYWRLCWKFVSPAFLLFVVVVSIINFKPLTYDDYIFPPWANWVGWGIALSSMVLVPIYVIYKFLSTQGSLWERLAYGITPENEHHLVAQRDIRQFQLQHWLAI
# Chain of Glucocorticoid receptor (Homo sapiens) (P04150 whole entry, looked up): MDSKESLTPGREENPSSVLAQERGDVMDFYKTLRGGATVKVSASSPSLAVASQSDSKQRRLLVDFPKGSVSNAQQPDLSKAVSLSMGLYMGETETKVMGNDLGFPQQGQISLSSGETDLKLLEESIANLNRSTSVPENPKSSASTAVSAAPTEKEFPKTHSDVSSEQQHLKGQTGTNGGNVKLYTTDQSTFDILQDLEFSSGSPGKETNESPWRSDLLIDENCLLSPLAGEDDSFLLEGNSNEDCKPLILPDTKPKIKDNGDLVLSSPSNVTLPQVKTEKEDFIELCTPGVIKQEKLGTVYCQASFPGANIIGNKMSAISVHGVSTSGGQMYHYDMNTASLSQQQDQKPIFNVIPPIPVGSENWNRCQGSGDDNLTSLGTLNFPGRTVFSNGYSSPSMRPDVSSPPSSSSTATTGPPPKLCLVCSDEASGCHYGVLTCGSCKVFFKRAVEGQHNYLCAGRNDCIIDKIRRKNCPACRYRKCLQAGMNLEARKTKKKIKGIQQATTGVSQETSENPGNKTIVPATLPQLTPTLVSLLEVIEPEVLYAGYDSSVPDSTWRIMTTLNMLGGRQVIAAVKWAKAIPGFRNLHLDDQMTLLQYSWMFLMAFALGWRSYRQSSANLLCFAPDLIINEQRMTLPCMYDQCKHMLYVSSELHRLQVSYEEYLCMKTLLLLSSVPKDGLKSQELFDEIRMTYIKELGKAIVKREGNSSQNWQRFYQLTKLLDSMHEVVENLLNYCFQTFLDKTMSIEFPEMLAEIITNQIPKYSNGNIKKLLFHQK
# Chain of Estrogen receptor (Homo sapiens) (P03372 whole entry, looked up): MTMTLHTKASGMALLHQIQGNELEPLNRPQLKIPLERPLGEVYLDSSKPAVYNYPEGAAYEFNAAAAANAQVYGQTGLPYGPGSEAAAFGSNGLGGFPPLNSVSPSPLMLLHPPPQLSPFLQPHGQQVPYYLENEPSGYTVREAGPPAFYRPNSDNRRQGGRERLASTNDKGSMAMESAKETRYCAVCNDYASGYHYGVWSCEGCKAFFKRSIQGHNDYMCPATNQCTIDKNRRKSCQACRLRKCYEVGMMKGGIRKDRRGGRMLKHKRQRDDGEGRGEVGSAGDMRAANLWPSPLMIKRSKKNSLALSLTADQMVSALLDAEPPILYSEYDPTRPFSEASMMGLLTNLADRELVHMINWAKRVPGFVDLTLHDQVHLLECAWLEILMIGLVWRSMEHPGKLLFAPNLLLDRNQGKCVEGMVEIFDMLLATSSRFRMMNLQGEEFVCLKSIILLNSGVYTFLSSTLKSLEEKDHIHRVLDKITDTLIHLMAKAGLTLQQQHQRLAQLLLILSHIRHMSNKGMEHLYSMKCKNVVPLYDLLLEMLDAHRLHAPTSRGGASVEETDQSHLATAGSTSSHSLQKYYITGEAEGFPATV
# Chain of mouse Estrogen Receptor alpha (Era), Esr1 (gene 13982) (P19785 whole entry, looked up): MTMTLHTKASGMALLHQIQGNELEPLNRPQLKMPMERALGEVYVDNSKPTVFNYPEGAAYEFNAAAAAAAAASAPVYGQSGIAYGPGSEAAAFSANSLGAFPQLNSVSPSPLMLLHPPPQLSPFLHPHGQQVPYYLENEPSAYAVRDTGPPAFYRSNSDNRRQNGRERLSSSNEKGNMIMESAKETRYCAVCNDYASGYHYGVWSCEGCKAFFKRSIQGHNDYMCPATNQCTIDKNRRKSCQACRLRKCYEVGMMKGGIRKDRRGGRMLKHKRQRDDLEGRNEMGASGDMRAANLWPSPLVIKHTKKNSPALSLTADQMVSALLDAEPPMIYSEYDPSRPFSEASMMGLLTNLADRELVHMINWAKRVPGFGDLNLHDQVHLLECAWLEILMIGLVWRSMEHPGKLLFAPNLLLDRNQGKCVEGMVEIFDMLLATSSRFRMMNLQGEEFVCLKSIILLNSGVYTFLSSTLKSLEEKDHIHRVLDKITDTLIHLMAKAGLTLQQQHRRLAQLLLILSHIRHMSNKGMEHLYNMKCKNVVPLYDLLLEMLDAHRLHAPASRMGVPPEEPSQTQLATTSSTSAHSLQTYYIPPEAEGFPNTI
# Chain of human Dopamine Transporter (DAT), SLC6A3 (gene 6531) (Q01959 whole entry, looked up): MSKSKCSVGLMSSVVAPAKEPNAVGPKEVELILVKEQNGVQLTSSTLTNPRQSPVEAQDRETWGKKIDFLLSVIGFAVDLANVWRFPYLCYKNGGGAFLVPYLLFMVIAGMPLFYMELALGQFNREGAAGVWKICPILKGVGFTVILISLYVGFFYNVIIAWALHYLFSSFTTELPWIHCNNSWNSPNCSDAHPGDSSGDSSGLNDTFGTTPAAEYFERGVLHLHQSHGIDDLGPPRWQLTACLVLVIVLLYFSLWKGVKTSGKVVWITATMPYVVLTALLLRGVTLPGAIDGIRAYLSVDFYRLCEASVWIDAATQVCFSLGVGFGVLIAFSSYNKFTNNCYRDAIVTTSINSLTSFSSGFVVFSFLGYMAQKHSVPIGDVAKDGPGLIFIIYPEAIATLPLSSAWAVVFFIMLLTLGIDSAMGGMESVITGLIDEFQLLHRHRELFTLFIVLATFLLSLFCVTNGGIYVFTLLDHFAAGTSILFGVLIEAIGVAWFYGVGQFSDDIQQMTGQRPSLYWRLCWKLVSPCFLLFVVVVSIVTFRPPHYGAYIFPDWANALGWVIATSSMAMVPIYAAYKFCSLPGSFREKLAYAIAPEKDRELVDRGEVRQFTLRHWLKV
# Chain of PGR (gene 5241) (P06401 whole entry, looked up): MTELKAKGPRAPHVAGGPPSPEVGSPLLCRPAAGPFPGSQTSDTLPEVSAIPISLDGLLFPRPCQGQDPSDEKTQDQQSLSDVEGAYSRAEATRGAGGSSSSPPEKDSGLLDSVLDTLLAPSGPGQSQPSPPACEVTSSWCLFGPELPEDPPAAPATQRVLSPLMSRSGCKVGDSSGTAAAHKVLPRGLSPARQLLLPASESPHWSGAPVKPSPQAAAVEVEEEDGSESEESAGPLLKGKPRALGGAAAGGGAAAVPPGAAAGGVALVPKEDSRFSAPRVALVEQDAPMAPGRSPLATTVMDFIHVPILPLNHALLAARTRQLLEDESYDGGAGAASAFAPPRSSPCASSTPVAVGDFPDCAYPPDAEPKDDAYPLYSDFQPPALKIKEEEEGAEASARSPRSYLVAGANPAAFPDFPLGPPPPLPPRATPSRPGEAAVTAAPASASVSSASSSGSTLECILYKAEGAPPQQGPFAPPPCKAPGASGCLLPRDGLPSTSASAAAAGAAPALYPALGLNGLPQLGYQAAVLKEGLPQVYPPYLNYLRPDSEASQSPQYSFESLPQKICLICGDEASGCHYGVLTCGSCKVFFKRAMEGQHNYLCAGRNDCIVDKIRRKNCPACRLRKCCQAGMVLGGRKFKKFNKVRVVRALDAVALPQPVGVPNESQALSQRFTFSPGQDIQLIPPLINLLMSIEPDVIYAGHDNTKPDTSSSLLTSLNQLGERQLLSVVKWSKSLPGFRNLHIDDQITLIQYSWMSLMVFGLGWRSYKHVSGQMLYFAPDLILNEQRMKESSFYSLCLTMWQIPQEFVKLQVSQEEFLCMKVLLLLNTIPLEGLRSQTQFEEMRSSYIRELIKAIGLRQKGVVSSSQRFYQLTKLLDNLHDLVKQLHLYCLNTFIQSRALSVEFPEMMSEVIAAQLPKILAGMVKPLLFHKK
# Chain of Retinoic acid receptor RXR-alpha (Homo sapiens) (P19793 whole entry, looked up, the tested form may be a part): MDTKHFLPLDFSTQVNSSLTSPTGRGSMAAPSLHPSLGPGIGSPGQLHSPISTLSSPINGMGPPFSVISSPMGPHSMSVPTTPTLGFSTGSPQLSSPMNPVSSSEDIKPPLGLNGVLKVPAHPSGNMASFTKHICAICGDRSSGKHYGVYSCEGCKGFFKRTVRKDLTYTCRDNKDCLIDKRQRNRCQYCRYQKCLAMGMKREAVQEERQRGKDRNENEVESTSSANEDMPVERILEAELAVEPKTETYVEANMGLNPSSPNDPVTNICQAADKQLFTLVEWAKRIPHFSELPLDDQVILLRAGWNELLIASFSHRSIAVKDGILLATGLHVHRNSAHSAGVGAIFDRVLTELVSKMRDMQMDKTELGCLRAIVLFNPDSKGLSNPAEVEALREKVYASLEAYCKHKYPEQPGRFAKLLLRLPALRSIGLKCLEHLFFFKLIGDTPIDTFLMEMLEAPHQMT
# Chain of Nuclear receptor subfamily 1 group I member 2 (Homo sapiens) (O75469 whole entry, looked up): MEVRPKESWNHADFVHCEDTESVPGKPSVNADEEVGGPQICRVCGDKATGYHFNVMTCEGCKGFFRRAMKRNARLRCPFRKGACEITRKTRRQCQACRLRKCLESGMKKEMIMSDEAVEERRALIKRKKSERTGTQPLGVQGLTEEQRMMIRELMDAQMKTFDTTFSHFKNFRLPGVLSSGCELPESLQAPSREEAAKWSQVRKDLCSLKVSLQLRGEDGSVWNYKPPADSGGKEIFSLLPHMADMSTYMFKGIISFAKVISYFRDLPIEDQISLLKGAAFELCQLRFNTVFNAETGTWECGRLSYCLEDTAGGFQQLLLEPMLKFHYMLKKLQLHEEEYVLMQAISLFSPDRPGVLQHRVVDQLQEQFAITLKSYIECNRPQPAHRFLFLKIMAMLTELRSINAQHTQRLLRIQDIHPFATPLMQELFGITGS
smiles,measurement,setting,value
O=c1oc2ccccc2c(O)c1C(CC(O)c1ccc(-c2ccc(Br)cc2)cc1)c1ccccc1 (configuration not stated),AC50,PGR (gene 5241),23.9 µM (active)
same,AC50,[1],7.76 µM (active)
O=C1c2ccccc2C(=O)C1C(=O)C(c1ccccc1)c1ccc(Cl)cc1 (configuration not stated),AC50,[1],3.72 µM (active)
same,AC50,[2],4.96 µM (active)
same,AC50,[3],16.2 µM (active)
same,AC50,[4],1.12 µM (active)
same,outcome,[5],inactive
same,outcome,[6],inactive
same,AC50,[7],50 µM (active)
same,AC50,[8],73.2 µM (active)
OC(Cc1ccccc1Cl)(Cn1[nH]cnc1=S)C1(Cl)CC1 (configuration not stated),outcome,PGR (gene 5241),inactive
same,outcome,[2],inactive
O=C(N[C@H]1CN2CCC1CC2)c1ccc2c(c1)OCCO2,outcome,PGR (gene 5241),inactive
same,outcome,[9],inactive
same,outcome,[10],inactive
same,outcome,[7],inactive
same,outcome,[8],inactive
O=C(CCl)Nc1ccccc1,outcome,[11],inactive
same,outcome,[3],inactive
same,outcome,[4],inactive
same,outcome,[10],inactive
same,AC50,[5],84.8 µM (active)
same,outcome,[6],inactive
same,outcome,[12],inactive
CC(O)(CS(=O)(=O)c1ccc(F)cc1)C(=O)Nc1ccc(C#N)c(C(F)(F)F)c1 (configuration not stated),outcome,[1],inactive
same,outcome,[11],inactive
same,AC50,[4],0.026 µM (active)
same,AC50,[10],1.75 µM (active)
same,AC50,[5],12.8 µM (active)
same,outcome,[6],inactive
same,outcome,[8],inactive
O=CCCl,outcome,[11],inactive
same,outcome,[10],inactive
same,outcome,[5],inactive
same,outcome,[6],inactive
same,outcome,[7],inactive
Clc1cccc(Cl)c1Cl,outcome,PGR (gene 5241),inactive
same,outcome,[11],inactive
same,outcome,[7],inactive
same,outcome,[8],inactive
Cc1ccccc1OP(=O)(Oc1ccccc1)Oc1ccccc1,outcome,PGR (gene 5241),inactive
same,AC50,[13],13.9 µM (active)
same,AC50,[14],2.25 µM (active)
CCCCCCCCCCCCOS(=O)(=O)O,AC50,[1],11.6 µM (active) and 12.7 µM (active)
same,AC50,[11],38.1 µM (active) and 17.4 µM (active)
same,outcome,[7],inactive
same,outcome,[8],inactive
O=[N+]([O-])c1ccc(Nc2ccccc2)cc1,AC50,PGR (gene 5241),37.6 µM (active)
same,AC50,[13],4.24 µM (active)
same,AC50,[14],5.62 µM (active)
same,AC50,[15],20.4 µM (active)
same,outcome,[4],inactive
Cc1cc(C(C)(C)c2ccc(O)c(C)c2)ccc1O,AC50,PGR (gene 5241),23.3 µM (active)
same,AC50,[1],1.82 µM (active)
same,outcome,[2],inactive
same,AC50,[13],6.35 µM (active)
same,AC50,[14],1.62 µM (active)
same,AC50,[15],8.57 µM (active)
Cc1ccccc1OP(=O)(Oc1ccccc1C)Oc1ccccc1C,outcome,PGR (gene 5241),inactive
O=C(O)C1(c2ccc3c(c2)OC[C@H](Cc2ccc(-c4ccccc4)cc2)[C@H]3O)CCCC1,outcome,PGR (gene 5241),inactive
same,outcome,[9],inactive
same,AC50,[15],5.29 µM (active)
same,AC50,[12],77 µM (active)
same,AC50,[16],90 µM (active)
same,AC50,[7],76.2 µM (active) and 86.6 µM (active)
same,AC50,[8],79.5 µM (active) and 87.5 µM (active)
[Cl][Sn]([c]1ccccc1)([c]1ccccc1)[c]1ccccc1,AC50,[1],3.31 µM (active)
same,AC50,[2],2.42 µM (active)
same,AC50,[14],2.89 µM (active)
same,AC50,[15],1.19 µM (active)
Nc1ncn[nH]1,outcome,[17],inactive
same,outcome,[11],inactive
same,outcome,[10],inactive
same,outcome,[12],inactive
same,outcome,[8],inactive
CCCCCCCCCCCCc1cccc(S(=O)(=O)O)c1,AC50,PGR (gene 5241),15.9 µM (active)
same,AC50,[1],4.55 µM (active)
same,AC50,[11],26.6 µM (active)
same,AC50,[14],32.9 µM (active)
same,AC50,[15],18.7 µM (active)
same,outcome,[7],inactive
same,outcome,[8],inactive
